Assay outcomes: PubChem, National Center for Advancing Translational Sciences (NCATS)
DT40 TDP1 no CPT: qHTS for Inhibitors of human tyrosyl-DNA phosphodiesterase 1 (TDP1): qHTS in cells in absence of CPT; DT40 Tdp1-/- hTDP1 cells, no CPT, ATP luminescence, 48 h; Potency, µM (top dose mostly 46.2 µM), inactives show at the top dose activity change, negative = growth inhibition, most hits filed as inhibitors; 420,000 compounds, 15% hits; also: potency is read from the fitted curve at half-maximal effect; nearly all actives have a fitted effect of over 55% in size
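Compound effects on proliferation are scored in DT40 Tdp1-/-;hTDP1 cells in the absence of CPT. ATP levels (CellTiter-Glo luminescence) are recorded after a ≥48 hr, 37 °C incubation.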
RORgamma inh: inhibitors of mouse ROR gamma transcriptional activity; P51450; Drosophila S2 Gal4-RORgamma UAS-luciferase reporter, 20 h; Potency, µM (top dose mostly 53.6 µM), for the others: at the highest dose activity change, negative = inhibition, actives largely listed as inhibitors; 310,000 compounds, 5.4% hits; AID 2551; also: potency is read from the fitted curve at half-maximal effect; nearly all actives have a fitted effect of over 60% in size
Target sequence (P51450 whole entry, looked up, the tested form may be a part): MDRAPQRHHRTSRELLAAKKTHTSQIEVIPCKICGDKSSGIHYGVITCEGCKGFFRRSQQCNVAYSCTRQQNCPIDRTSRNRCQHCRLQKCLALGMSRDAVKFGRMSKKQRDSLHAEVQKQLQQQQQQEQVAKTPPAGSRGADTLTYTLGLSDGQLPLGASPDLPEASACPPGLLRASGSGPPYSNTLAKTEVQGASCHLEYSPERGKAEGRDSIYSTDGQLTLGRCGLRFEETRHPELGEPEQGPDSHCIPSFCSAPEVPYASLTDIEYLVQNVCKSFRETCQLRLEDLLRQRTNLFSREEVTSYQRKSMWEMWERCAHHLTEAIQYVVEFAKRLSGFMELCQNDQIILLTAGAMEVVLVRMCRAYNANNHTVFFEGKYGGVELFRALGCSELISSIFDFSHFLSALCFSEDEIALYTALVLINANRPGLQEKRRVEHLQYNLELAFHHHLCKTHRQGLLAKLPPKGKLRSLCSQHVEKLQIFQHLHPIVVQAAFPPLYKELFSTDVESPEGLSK
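Stably transfected Drosophila Schneider cells are the test system, with ROR gamma fused to Gal4 and luciferase under UAS control; luminescence is read after 20 hr of 700 uM copper sulfate induction at ambient temperature.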
ELG1 DNA repair: ELG1-dependent DNA repair inhibition; HEK293T ELG1-luciferase reporter, luminescence, 16 h; DNA damage induced by 5-fluorouridine; Potency, µM (highest dose often 46.1 µM), without a hit: at the top dose activity change, negative = inhibition, actives largely listed as inhibitors; 330,000 compounds, 2.3% hits; also: potency is read from the fitted curve at half-maximal effect; nearly all actives have a fitted effect of over 55% in size
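Reporter activity after DNA damage by 5-fluorouridine is monitored. Compound-treated cells incubate 16 hr at 37 °C, then ONE-Glo is added for 30 min before luminescence reading.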
TDP1 cell CPT: growth inhibition of DT40 Tdp1-/-;hTDP1 cells with camptothecin (screen for TDP1 inhibitors) | chicken DT40 Tdp1-/-;hTDP1 cells + 20 nM CPT, ATP luminescence, 48 h | Potency, µM (series often up to 46.2 µM), inactives show at the top dose activity change, negative = growth inhibition, actives largely listed as inhibitors | 420,000 compounds, 12% hits; also: potency is read from the fitted curve at half-maximal effect; nearly all actives have a fitted effect of over 55% in size
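Chicken DT40 Tdp1-/- cells stably complemented with human TDP1 were seeded at 400 cells/well in medium containing 20 nM camptothecin, exposed to pin-transferred compounds, and grown at 37 °C for at least 48 hr. Viability was read as ATP luminescence.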
VP16 counter: inhibits Gal4-VP16 luciferase reporter, ROR gamma counter-screen | Potency, µM (series often up to 53.6 µM), for inactives: top-dose activity, negative = inhibition, usual class: inhibitors | AID 2546 | Drosophila S2 Gal4-VP16 UAS-luciferase, luminescence, 20 h | 310,000 compounds, 3.5% hits;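 also: Gal4-VP16 expression switched on by copper sulfate through the metallothionein promoter; potency is read from the fitted curve at half-maximal effect; nearly all actives have a fitted effect of over 50% in size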
IL-1B inflam inh: blocks inflammasome-driven IL-1 beta release | activity change, % at 57.5 µM | THP-1 LPS/ATP IL-1B secretion, AlphaLISA, 16 h; stronger effect = lower value | 360,000 compounds, 4.7% hits; in the data active = activity change below about -50%; inconclusive = mostly about -30% to -49%
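Secreted IL-1B measured by AlphaLISA bead assay after 16 h compound exposure of THP-1 cells; compounds (final up to 57.5 uM) added 1 h before LPS (250 ng/mL) and ATP (1.25 mM) stimulation; lower signal means less secretion.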
Numbers without * were called inactive; [ ] = remark or other dose. Most compounds without a hit are left out; they make up all but 21% or so of the library. Unless noted, calls follow the shape of the dose curve; as a rule, active = well fitted curve in the direction sought with a large enough effect; inconclusive = small, poorly fitted or top-dose-only effect, or another doubt; inactive = no such curve, though single readings can be large; an effect the other way counts as inactive or inconclusive. % is scaled to controls: 0 for no effect and ±100 for the full control effect.

O=c1oc2c(O)c(O)cc3c(=O)oc4c(O)c(O)cc1c4c23 was read as DT40 TDP1 no CPT -4%, RORgamma inh -13%, ELG1 DNA repair -19%, TDP1 cell CPT inconclusive, VP16 counter inconclusive and IL-1B inflam inh -51*.
O=[N+]([O-])c1cc(/C=N/Nc2nc(N3CCCCC3)nc(N3CCCCC3)n2)ccc1O was read as DT40 TDP1 no CPT inconclusive, RORgamma inh -9%, ELG1 DNA repair 11%, TDP1 cell CPT 14%, VP16 counter -9% and IL-1B inflam inh 11.
Screening CCn1c(SCC(=O)Nc2ccc(C(C)=O)cc2)nc2ccccc21 returned DT40 TDP1 no CPT inconclusive, RORgamma inh -6%, ELG1 DNA repair inconclusive, TDP1 cell CPT inconclusive, VP16 counter 3% and IL-1B inflam inh -6.
Screening Cc1cc(Cl)ccc1NC(=S)NCC(C)C returned DT40 TDP1 no CPT 29µM*, RORgamma inh 4.5µM*, ELG1 DNA repair 0%, TDP1 cell CPT inconclusive, VP16 counter 7.1µM* and IL-1B inflam inh -4.
`CCC(C)c1ccc(C(CC)NC(=O)C2CCCO2)cc1` (stereo unspecified) gave DT40 TDP1 no CPT inconclusive, RORgamma inh inconclusive, ELG1 DNA repair inconclusive, TDP1 cell CPT 23µM*, VP16 counter inconclusive and IL-1B inflam inh 37.
`C[C@@H]1CN([C@H](C)CO)C(=O)c2cc(Br)cnc2O[C@H]1CN(C)C(=O)Nc1ccccc1F` gave DT40 TDP1 no CPT -14%, TDP1 cell CPT -7% and IL-1B inflam inh 5.
O=C(O)CCn1c(-c2ccccc2)cc2ccccc21 was read as DT40 TDP1 no CPT 3%, RORgamma inh 17%, ELG1 DNA repair 18%, TDP1 cell CPT 7%, VP16 counter -19% and IL-1B inflam inh 21.
`CC(=O)c1ccc(NC(=O)Nc2ccc(S(=O)(=O)N3CCCC3)cc2)cc1` gave DT40 TDP1 no CPT 15µM*, RORgamma inh 25%, ELG1 DNA repair inconclusive, TDP1 cell CPT inconclusive, VP16 counter -6% and IL-1B inflam inh -108*.
Screening Cc1cccc2c1-c1sc(C(=O)NCCc3ccc(Cl)cc3)cc1CO2 returned DT40 TDP1 no CPT 7.3µM* and TDP1 cell CPT 13µM*.
`O=S(=O)(O)c1cccc2c(N=Nc3ccc(O)c4ncccc34)cccc12` gave DT40 TDP1 no CPT 11%, RORgamma inh inconclusive, ELG1 DNA repair -11%, TDP1 cell CPT inconclusive, VP16 counter -16% and IL-1B inflam inh 0.
Screening COc1ccccc1CN(C)CC(=O)c1c(C)[nH]c2ccccc12 returned DT40 TDP1 no CPT 18µM* and TDP1 cell CPT 18µM*.
Screening COC(=O)c1c(NC(=O)CSc2nccn2C)sc(C)c1C returned DT40 TDP1 no CPT -3%, ELG1 DNA repair 3%, TDP1 cell CPT 4% and IL-1B inflam inh -11.
For CCOC(=O)CNC(=O)CN1CCCN(S(=O)(=O)c2ccc(Br)s2)CC1 the results were DT40 TDP1 no CPT inconclusive, RORgamma inh 43%, ELG1 DNA repair -8%, TDP1 cell CPT -24%, VP16 counter 0% and IL-1B inflam inh -10.
CCOC(=O)N1CCC(NC(=O)c2ccc3c(c2)N(Cc2ccc(Cl)cc2)C(=O)c2ccccc2S3=O)CC1 (stereo unspecified) was read as DT40 TDP1 no CPT 23µM* and TDP1 cell CPT inconclusive.
`CC(=O)Nc1cccc(NC(=O)CSc2ncc(C(=O)Nc3ccccc3)c(=O)n2C)c1` gave DT40 TDP1 no CPT 8.2µM*, ELG1 DNA repair inconclusive, TDP1 cell CPT 5.8µM* and IL-1B inflam inh -100*.
`COc1ccc(N2CCN(Cc3cccn3-c3nnc(N4CCN(C5CCCCC5)CC4)s3)CC2)cc1` gave DT40 TDP1 no CPT 21µM* and TDP1 cell CPT 21µM*.
Cc1cc(C)cc(-n2c(-c3ccccc3)c(C)n3c4c(=O)n(C)c(=O)n(C)c4nc23)c1 was read as DT40 TDP1 no CPT -12% and TDP1 cell CPT 1%.
Cc1onc(-c2c(F)cccc2Cl)c1C(=O)N1CCN(S(C)(=O)=O)CC1 was read as DT40 TDP1 no CPT -2%, RORgamma inh 3%, ELG1 DNA repair 1%, TDP1 cell CPT -6%, VP16 counter 0%[0.365 µM] and IL-1B inflam inh -4.
`Cn1nc(C(F)(F)F)c(C#N)c1N1CCN(c2ccc(F)cc2)CC1` gave DT40 TDP1 no CPT 21µM*, RORgamma inh -1%, ELG1 DNA repair 10µM*, TDP1 cell CPT inconclusive, VP16 counter 5% and IL-1B inflam inh -12.
Screening O=C(C=Cc1cccs1)c1cccs1 returned DT40 TDP1 no CPT 26µM*, TDP1 cell CPT inconclusive and IL-1B inflam inh -26.
COc1ccc([C@H]2CC(=O)C=C(c3ccc(OC(F)(F)F)cc3)C2)cc1 was read as DT40 TDP1 no CPT inconclusive, ELG1 DNA repair 42%, TDP1 cell CPT inconclusive and IL-1B inflam inh -17.
For O=C(Nc1ccccn1)C1COc2ccccc2O1 (stereo unspecified) the results were DT40 TDP1 no CPT -24%, RORgamma inh -32%, ELG1 DNA repair inconclusive, TDP1 cell CPT inconclusive, VP16 counter -13% and IL-1B inflam inh 18.
`Cc1ccccc1C(=O)NC(=S)Nc1ccccc1C(=O)O` gave DT40 TDP1 no CPT -6%, RORgamma inh 21%, ELG1 DNA repair 0%, TDP1 cell CPT -13%, VP16 counter 24% and IL-1B inflam inh 18.
`COc1cc(-c2nc3ccc(N4CCN(C)CC4)cc3[nH]2)cc(OC)c1OC` gave DT40 TDP1 no CPT inconclusive, RORgamma inh 7.1µM*, ELG1 DNA repair inconclusive, TDP1 cell CPT inconclusive, VP16 counter inconclusive and IL-1B inflam inh -52*.
`Cc1ccc(CN(C)C(=O)c2cccc(S(=O)(=O)N3CCCC3)c2)o1` gave DT40 TDP1 no CPT -9%, ELG1 DNA repair 10%, TDP1 cell CPT 8% and IL-1B inflam inh 24.
`CN(C)CCNc1c2c(nc3ccccc13)CCC2` gave DT40 TDP1 no CPT 18µM*, RORgamma inh -10%, ELG1 DNA repair -6%, TDP1 cell CPT inconclusive, VP16 counter -18% and IL-1B inflam inh -25.
